# Test results taken from PubChem BioAssay.
# The source made the active and inactive calls.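 How the source made its calls, unless noted: active means fluorescence slope after compound addition differing from the mean of all screened samples at 99.7% confidence, in either direction; inactive means the rest.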
# Tests used:
# [1] = inhibitors of TNFa-induced NFkB p65 translocation, primary screen, imaging, HUVEC, MLSMR starter and 10KST1 sets (AID 438;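 active means inhibition above 20% together with a positive visual image hit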;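 further: compound added about 3h40 before a 20 min TNFalpha stimulation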;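 on inhibition: signal is the nuclear over cytoplasmic p65 intensity ratio per well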); conditions: HUVEC TNFa-induced p65 nuclear translocation; cell count: measured here: nuclei count (cytotoxicity indicator), at 2.08 µM; inhibition: at 2 µM, stronger effect = higher value, 0% TNFa-plus-vehicle, 100% no-TNFa wells
# [2] = reduction of polyQ htt aggregates in cells – imaging, exon1htt(103Q)mCFP cells, high-content imaging, primary screen (AID 483;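 active means visual image review flags a hit and inhibition of aggregation exceeds 20%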;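 further: compound exposure lasted 3 days before fixation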;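 on nuclei count: percent of the per-plate median nuclei count of sample wells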); conditions: exon1htt(103Q)mCFP cell line, aggregate imaging, at 2 µM; inhibition of aggregation: stronger effect = higher value; nuclei count: measured here: cell count, toxicity
# [3] = endothelial E-selectin expression blockers – imaging, HUVEC, immunofluorescence, MLSMR starter and 10KST1 sets, primary screen (AID 487;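 active means visually confirmed hit in the image check and inhibition above 20%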;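 on inhibition: signal is fraction of cell area covered by stained E-selectin grains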;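 on nuclei count: 100% = median nuclei count of all wells on the same plate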); conditions: HUVEC TNFalpha-induced E-selectin immunofluorescence imaging, at 2 µM; inhibition: stronger effect = higher value; nuclei count: measured here: cell number, toxicity
# [4] = biological target: Voltage-gated potassium channel subunit beta-2 (Rattus norvegicus) (UniProt P62483); assay: inhibitors of rat Kvbeta2 reductase activity – biochemical, NADPH fluorescence, primary screen (AID 622;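 active means fluorescence slope higher than the sample average by over 3 SD, cut at about -0.22 in these data, passing the limit was not always enough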;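 further: slope of raw intensity against log time taken from 70 to 1610 s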); conditions: recombinant KvBeta, 4-cyanobenzaldehyde reduction, at 10 µM, stronger effect = higher value
# [5] = biological target: Voltage-gated potassium channel subunit beta-2 (Rattus norvegicus) (UniProt P62483); assay: enhancers of rat Kvbeta2 NADPH turnover – biochemical, NADPH fluorescence, primary screen (AID 623;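 active means NADPH fluorescence slope more negative than the mean of all samples by about 3 SD, 99.7% confidence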;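 further: fluorescence intensity change per second fitted from 20 to 320 s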); conditions: Recombinant KvBeta, NADPH fluorescence decrease slope, 10 min; at 10 µM; stronger effect = lower value
# [6] = biological target: Alpha-2C adrenergic receptor (Homo sapiens) (UniProt P18825); assay: compounds altering alpha2C-coupled GIRK flux – cell-based, HEK293 alpha2C/GIRK1/2, thallium flux, primary screen (AID 624); conditions: thallium flux BTC fluorescence, at 10 µM, actives lie on both sides;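 further: slope of fluorescence ratio to pre-addition baseline per second over 15 to 24 s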
# [7] = blockers of RIG-like receptor reporter activation – cell-based, Sendai virus stimulus, luciferase, 10K MLSCN set, TLR/RLR signaling modifier project, primary screen (AID 602276;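 active means inhibition at or above 50% at 10 µM; inactive means inhibition below 50%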;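 further: firefly luciferase from ISG56 promoter only with Renilla not read in this screen; 0% = Sendai virus plus DMSO and 100% = medium plus DMSO without virus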); conditions: HEK293 RL24 IRF3 luciferase reporter, at 10 µM, stronger effect = higher value
# [8] = TLR3 IRF3 reporter activation blockers – cell-based, poly I:C stimulus, luciferase, 10K MLSCN set, primary screen (AID 602277;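 active means inhibition of the reporter signal at or above 50%; inactive means inhibition below 50%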); conditions: HEK293-TLR3 RL24 IRF3 luciferase reporter, at 10 µM, stronger effect = higher value
# Sequence of Voltage-gated potassium channel subunit beta-2 (Rattus norvegicus) (P62483 whole entry, looked up): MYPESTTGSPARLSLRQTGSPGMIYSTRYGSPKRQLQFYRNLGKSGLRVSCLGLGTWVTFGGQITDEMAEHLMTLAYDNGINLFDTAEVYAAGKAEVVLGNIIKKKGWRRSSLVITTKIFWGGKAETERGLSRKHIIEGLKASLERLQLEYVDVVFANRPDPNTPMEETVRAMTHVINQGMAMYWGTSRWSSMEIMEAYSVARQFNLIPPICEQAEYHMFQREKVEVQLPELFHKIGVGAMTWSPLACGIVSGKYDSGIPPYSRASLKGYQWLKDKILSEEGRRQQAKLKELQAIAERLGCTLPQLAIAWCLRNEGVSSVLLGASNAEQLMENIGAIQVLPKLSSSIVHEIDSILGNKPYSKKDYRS
# Sequence of Alpha-2C adrenergic receptor (Homo sapiens) (P18825 whole entry, looked up): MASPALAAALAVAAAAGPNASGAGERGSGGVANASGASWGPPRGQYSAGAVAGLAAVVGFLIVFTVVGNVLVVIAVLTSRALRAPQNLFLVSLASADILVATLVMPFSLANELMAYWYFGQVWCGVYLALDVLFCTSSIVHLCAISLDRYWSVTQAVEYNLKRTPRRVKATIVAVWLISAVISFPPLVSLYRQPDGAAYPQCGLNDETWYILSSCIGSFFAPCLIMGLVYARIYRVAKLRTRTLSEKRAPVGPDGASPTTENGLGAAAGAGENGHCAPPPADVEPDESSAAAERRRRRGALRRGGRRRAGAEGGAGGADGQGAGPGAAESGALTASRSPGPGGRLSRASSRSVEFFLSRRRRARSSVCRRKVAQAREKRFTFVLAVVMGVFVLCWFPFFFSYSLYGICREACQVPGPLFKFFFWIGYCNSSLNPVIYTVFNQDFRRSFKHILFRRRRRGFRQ
Compound,cell count [1],inhibition [1],inhibition of aggregation [2],nuclei count [2],inhibition [3],nuclei count [3],fluorescence slope [4],NADPH fluorescence slope [5],slope [6],inhibition [7],inhibition [8]
O=C(OCC(=O)c1ccc[nH]1)c1ccc(S(=O)(=O)N2CCCCC2)cc1,314,22.9% (inactive),1.5% (inactive),96.8%,-31.1% (inactive),98%,-0.444 (inactive),-4.5e-05 (inactive),0.00419 (inactive),2.97% (inactive),29.4% (inactive)
COc1cccc(N2CCN(Cc3nc(N)nc(Nc4ccccc4)n3)CC2)c1,463,-12.5% (inactive),18.2% (inactive),84.7%,44.7% (inactive),93.5%,-0.479 (inactive),-5.8e-06 (inactive),0.00543 (inactive),0.669% (inactive),15.7% (inactive)
CC(=O)c1ccccc1NS(=O)(=O)c1c(C)nn(-c2ccccc2)c1C,580,-2.4% (inactive),2.3% (inactive),113%,-74.1% (inactive),92.7%,-0.308 (inactive),-5e-05 (inactive),0.00448 (inactive),-4.38% (inactive),98.9% (active)
CCN(CC)S(=O)(=O)c1ccc(NC2c3ccccc3C(=O)N2CCN2CCOCC2)cc1 (centres undefined),534,-12.6% (inactive),24.2% (inactive),95.3%,-147% (inactive),128%,-0.611 (inactive),1.3e-05 (inactive),0.00571 (inactive),4.22% (inactive),10.7% (inactive)
C=CCn1c(SCC(=O)Nc2ccccc2OC)nnc1-c1ccccn1,684,9.1% (inactive),32.8% (inactive),65.8%,-6.9% (inactive),113%,-0.344 (inactive),-2.6e-05 (inactive),0.0051 (inactive),7.11% (inactive),18.2% (inactive)
Cn1cc(CN2CCc3ccccc3C2)c2ccccc21,361,-12.1% (inactive),-6.2% (inactive),146%,-62.7% (inactive),110%,-0.408 (inactive),-0.000148 (inactive),0.00535 (inactive),20.8% (inactive),37.6% (inactive)
COc1ccc(CNC(=O)c2nnn(Cc3ccc(OC)cc3)c2N)cc1,649,2.8% (inactive),-8.9% (inactive),84.9%,-6.7% (inactive),92.2%,-0.624 (inactive),-2.4e-05 (inactive),0.00639 (inactive),12.2% (inactive),22.1% (inactive)
COc1ccc(OCC(=O)N2CC3(C)CC2CC(C)(C)C3)cc1 (centres undefined),403,-0.6% (inactive),-6.4% (inactive),122%,-55.8% (inactive),97.4%,-0.495 (inactive),-6.6e-06 (inactive),0.004 (inactive),20% (inactive),26.7% (inactive)
CCOc1ccccc1C(=O)NCc1ccc2c(c1)OCO2,414,1.1% (inactive),-12.2% (inactive),98.8%,-18.7% (inactive),94.7%,-0.388 (inactive),-3.6e-05 (inactive),0.00485 (inactive),10.4% (inactive),-6.17% (inactive)
CCOC(=O)N1CCC(NC(=O)CCN2C(=O)COc3ccccc32)CC1,322,-2.6% (inactive),11.5% (inactive),106%,-22.4% (inactive),127%,-0.27 (inactive),1.7e-05 (inactive),0.00554 (inactive),17% (inactive),17.2% (inactive)
O=S(=O)(NCC1CCCO1)c1cc(Cl)ccc1Br (centres undefined),426,-0.2% (inactive),7.4% (inactive),108%,-4.9% (inactive),117%,-0.506 (inactive),7.7e-05 (inactive),0.00336 (inactive),-13.6% (inactive),-30.7% (inactive)
Cc1nc2ccccn2c1/C(O)=C1\C(=O)C(=O)N(CCCN(C)C)C1c1ccc(F)cc1 (centres undefined),507,21.6% (inactive),-28.8% (inactive),92.5%,-54.5% (inactive),122%,-0.566 (inactive),1.9e-05 (inactive),0.00687 (inactive),6.26% (inactive),3.28% (inactive)
COc1ccc(N2CCN(CCCNC(=O)CC3Oc4ccc(C)cc4NC3=O)CC2)cc1 (centres undefined),581,0.9% (inactive),11.6% (inactive),104%,-40.7% (inactive),130%,-0.472 (inactive),1.7e-05 (inactive),0.00619 (inactive),12.9% (inactive),22.1% (inactive)
COc1ccc2cc3cc(C(=O)NCC4CCCO4)oc3nc2c1 (centres undefined),323,-7.8% (inactive),3.3% (inactive),56.8%,-20.5% (inactive),108%,-0.0444 (active),-1.4e-06 (inactive),0.00645 (inactive),-11.2% (inactive),-36.3% (inactive)
